The values below come from PubChem BioAssay (NCI).

Common to all, as to test: NCI-60 one-dose screen, 48 h (100 = growth as untreated, 0 = no growth, -100 = all killed)
Common to all, as to conditions: 10 µM

The subject of assay [1] is DU-145 prostate.
The test system of assay [2] is K-562 leukemia.
Assay [3] relates to MALME-3M melanoma.
In assay [4] the test system is MDA-MB-231 breast.
Assay [5] relates to RXF 393 renal.
Assay [6] relates to SF-268 CNS.
The subject of assay [7] is SF-295 CNS.
The test system of assay [8] is SF-539 CNS.
Assay [9] relates to UACC-257 melanoma.
In assay [10] the test system is M14 melanoma.
Assay [11] relates to HCT-15 colon.
The test system of assay [12] is HT29 colon.
Assay [13] has as its system SNB-75 CNS.
Assay [14] has as its system SNB-19 CNS.
For assay [15], the system named is U251 CNS.
The test system of assay [16] is PC-3 prostate.
In assay [17] the test system is SK-MEL-5 melanoma.
In assay [18] the test system is UACC-62 melanoma.
In assay [19] the test system is LOX IMVI melanoma.
The subject of assay [20] is SK-MEL-28 melanoma.

Compounds without any hit were thinned out: in the full panel of roughly 83,000, 20% have a hit.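 Percent growth is the endpoint: 0 to 100 indicates growth inhibition (40 means 60% inhibition), 0 means no net growth, and negative values indicate cell death.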 Values without a mark were called inactive. Activity calls are given as the source filed them. Rule for the calls: active = growth percent below 10; inactive = the rest.

With `c1ccc(CC(NCCNC(Cc2ccccc2)c2ccccc2)c2ccccc2)cc1` (stereo not given), the growth in assay [1] is 15.7%; in [2], -25.7% (active); in [3], -22.5% (active); in assay [4] it was 7.83% (active); in assay [5], -8.13% (active); in assay [6], 43.1%. The growth in assay [7] was 2.14% (active); in [8], 32.3%; in assay [9], 48.5%; in [10] it was 2.08% (active); in [11] it was 15.5%; in assay [12], -27.7% (active). In addition, the growth in assay [13] is 63.3%; in assay [14], 44.4%; in assay [15] it was 13%; in assay [16], 24.2%; in assay [17], -52.3% (active); in assay [18] it was 16%. The growth is -87.9% (active) in assay [19] and 50.2% in assay [20].
In the case of `CCc1c(C(=O)NCc2c(O)ccc3cccc(O)c23)[nH]c(C)c1C(C)=O`, the growth was 55.1% in [1]; 16.8% in [2]; 37.4% in [3]; 48.3% in [4]; 58.8% in assay [5]; 31.1% in [6]. Also, the growth in [7] is 11.8%; in assay [8] it was 56.3%; in assay [9], 35%; in [10] it was 30.9%; in assay [11], 14%; in assay [12], 58.2%. Further, the growth in [13] is 56.6%; in assay [14], 53%; in [15], 33.4%; in assay [16], 27.4%; in assay [17], 1.58% (active); in assay [18], 15.4%. Moreover, the growth in assay [19] is 16.2%; in assay [20], 37.5%.
For `COc1cc(-c2nc3ccccc3[nH]2)ccc1OCc1nnc(-c2ccc(Br)cc2)o1`, the growth in [1] was 84.8%; in [2], 57.3%; in [3] it was 67.4%; in [4], 76.2%; in [5], 87%; in [6], 96.8%. The growth was 102% in assay [7]; 110% in [8]; 97% in [9]; 91.9% in [10]; 45.3% in [11]; 70.7% in assay [12]. Further, the growth in [13] is 104%; in [14], 104%; in assay [15] it was 83.9%; in assay [16] it was 96.2%; in assay [17], 75%; in [18], 92.7%. Also, the figures for the growth in assay [19] and in assay [20] were 92.6% and 93.2%, respectively.
Take `COc1cc(OC)cc(N2CCN(C(=O)Nc3nc4cc(F)ccc4nc3OC)CC2)c1`: the growth in assay [1] was 1% (active); in [2], 12.8%; in [3], 44.6%; in [4], 1.05% (active); in [5], 22.1%; in [6], 29.2%. For the same compound, the growth in assay [7] is 15%; in assay [8], -12.2% (active); in assay [9], 72.7%; in assay [10] it was 1.15% (active); in assay [11], 7.06% (active); in assay [12], 3.96% (active). Besides, the growth was 27.9% in [13]; 28.7% in assay [14]; 17.5% in assay [15]; 22.4% in [16]; -42.2% (active) in [17]; 47.9% in assay [18]. Besides, the growth in [19] is 23.6%; in assay [20], 77.1%.
For the compound `Brc1ccc(-c2cn3ccnc3c(-c3ccc(Br)cc3)n2)cc1`, the growth was 72.7% in assay [1]; 16.8% in [2]; 39.5% in assay [3]; 46.5% in [4]; 47% in assay [5]; 56.9% in [6]. Further, the growth in assay [7] was 30.6%; in assay [8], 52.5%; in assay [9], 67.4%; in assay [10] it was 20.1%; in assay [11] it was 21.6%; in [12], 9.88% (active). Further, the growth in assay [13] is 35.6%; in assay [14], 75.8%; in assay [15] it was 39.2%; in assay [16], 66.3%; in assay [17] it was 46.3%; in assay [18], 43.6%. Also, the growth is 43.2% in assay [19] and 62.2% in assay [20].
Turning to `Cc1noc(C)c1-c1ccc2nc(NC(=O)[C@H]3CCN(C#N)C3)cn2c1`, the growth in assay [1] was 89.7%; in [2] it was 40.5%; in [3] it was 75.6%; in assay [4] it was 68.2%; in [5], 83.4%; in [6], 91.3%. Moreover, the growth in assay [7] is 97%; in assay [8] it was 82.3%; in assay [9], 82.1%; in assay [10] it was 77.9%; in [11], 84.4%; in assay [12] it was 78.1%. For the same compound, the growth was 67.7% in [13]; 108% in assay [14]; 93.7% in [15]; 91.7% in assay [16]; 86.6% in assay [17]; 77.7% in assay [18]. Also, the values for the growth in [19] and in assay [20] were 77.7% and 104%, respectively.
In the case of `C[C@H](NC(=O)[C@@H]1CSSC[C@@H](NC(=O)Cc2nc3ccccc3cc2O)C(=O)NCC(=O)N1C)c1ccccc1`, the growth in assay [1] was 83.3%; in assay [2], 43.9%; in [3] it was 125%; in assay [4], 70.8%; in assay [5], 122%; in assay [6], 86.6%. Further, the growth is 104% in assay [7]; 79.3% in assay [8]; 85.4% in assay [9]; 64.8% in assay [10]; 102% in assay [11]; 100% in assay [12]. The growth in assay [13] was 150%; in assay [14], 95.2%; in assay [15] it was 95.7%; in assay [16], 81.2%; in assay [17], 82.5%; in assay [18], 77.9%. Besides, the growth in [19] is 31.3%; in assay [20] it was 67.4%.
Regarding `COc1ccc(Nc2nc(NCc3ccccc3)c3ccccc3n2)cc1`, the growth in assay [1] was 79.6%; in assay [2], 55.5%; in [3] it was 39.7%; in assay [4] it was 41%; in assay [5], 14.5%; in assay [6] it was 31.3%. The growth in assay [7] is 19.6%; in assay [8], 60.9%; in [9] it was 76.5%; in assay [10], 76.9%; in assay [11] it was 72.4%; in assay [12], 49%. For the same compound, the growth is -33% (active) in [13]; 14.4% in [14]; 32.9% in assay [15]; 57.3% in assay [16]; 63.9% in assay [17]; 65.3% in assay [18]. Further, the growth in assay [19] is 46.8%; in [20], 67.7%.
